# ELG1 DNA repair: ELG1-dependent DNA repair inhibition | HEK293T ELG1-luciferase reporter, luminescence, 16 h; DNA damage induced by 5-fluorouridine | hit rate 2.3% among 330,000 | AID 504467 | Potency, µM (titrated, usually from 46.1 µM), inactives show at the highest dose activity change, negative = inhibition, most hits filed as inhibitors; note: potency is the fitted concentration of half-maximal effect; nearly all actives have a fitted effect of over 55% in size
#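 DMSO vehicle served as the neutral condition. Each well held 2,000 cells given 5-fluorouridine plus compound; after 16 hr at 37 °C/5% CO2, ONE-Glo was added and luciferase measured 30 min later.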
# TSHR antagonist: human thyrotropin receptor antagonism; AID 504810; TSHR-expressing cells, TSH-stimulated cAMP HTRF, 2 h; stronger effect = lower value; activity change, negative = inhibition, % at 11.5 µM; P16473; hit rate 0.2% among 330,000;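 active = activity change below a set negative limit, meaning inhibition stronger than a set level, cut at about -70% in these data; inconclusive = activity change between two set negative limits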
#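 Inhibition of cAMP made by TSHR-expressing cells under TSH stimulation (4nM final, EC80; 2 h, 37 deg C) is quantified with a one-step lysis HTRF kit, anti-cAMP cryptate versus cAMP-d2.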
# VP16 counter: inhibits Gal4-VP16 luciferase reporter, ROR gamma counter-screen. Drosophila S2 Gal4-VP16 UAS-luciferase, luminescence, 20 h. Potency, µM (highest dose often 53.6 µM), without a hit: at the top dose activity, negative = inhibition, hits mostly inhibitors. hit rate 3.5% among 310,000. AID 2546;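 note: Gal4-VP16 expression switched on by copper sulfate through the metallothionein promoter; potency is the fitted concentration of half-maximal effect; nearly all actives have a fitted effect of over 50% in size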
# RORgamma inh: inhibitors of mouse ROR gamma transcriptional activity; Potency, µM (series often up to 53.6 µM), inactives show at the top dose activity change, negative = inhibition, hits mostly inhibitors; hit rate 5.4% among 310,000; Drosophila S2 Gal4-RORgamma UAS-luciferase reporter, 20 h; note: potency is the fitted concentration of half-maximal effect; nearly all actives have a fitted effect of over 60% in size
# Target sequence (P51450 whole entry, looked up, the tested form may be a part): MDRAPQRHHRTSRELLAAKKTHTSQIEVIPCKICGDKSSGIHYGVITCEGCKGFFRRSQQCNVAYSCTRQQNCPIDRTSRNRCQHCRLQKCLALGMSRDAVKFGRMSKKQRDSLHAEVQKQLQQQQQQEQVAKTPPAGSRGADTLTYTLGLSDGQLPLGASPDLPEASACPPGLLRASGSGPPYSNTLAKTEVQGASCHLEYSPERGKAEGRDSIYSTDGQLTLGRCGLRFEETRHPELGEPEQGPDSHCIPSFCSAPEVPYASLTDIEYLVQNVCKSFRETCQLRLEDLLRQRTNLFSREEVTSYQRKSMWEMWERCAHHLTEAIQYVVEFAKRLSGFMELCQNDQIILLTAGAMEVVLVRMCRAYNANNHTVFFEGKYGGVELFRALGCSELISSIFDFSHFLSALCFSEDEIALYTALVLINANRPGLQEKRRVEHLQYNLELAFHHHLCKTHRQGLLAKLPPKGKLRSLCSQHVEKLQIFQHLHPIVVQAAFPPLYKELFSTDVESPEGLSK
#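 Drosophila Schneider cells stably carrying a metallothionein-driven Gal4 DBD–ROR gamma fusion and a UAS-Photinus luciferase reporter were exposed to compound for 1 hr, then induced with copper sulfate (700 uM final) for 20 hr at ambient temperature before luminescence reading.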
# Coupling enz: coupling enzyme interference in Giardia aldolase counter-screen; coupling enzyme system counterscreen, AmpLite Red fluorescence; activity change, negative = inhibition, % at 58.2 µM, hits read low; hit rate 0.67% among 290,000; in the data active = activity change below about -30%
#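 First, compound is pin-transferred into glyceraldehyde-3-phosphate coupling-enzyme reagent at 57.5 uM final and held 10 min at RT. Next, substrate, coupling system and AmpLite Red are added. After 20 min RT, fluorescence (525/598 nm) is read.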
# Starred values were filed as active, the others as inactive; ? = inconclusive; nt = no result given; [ ] = another dose, or the depositor's remark. Hits are enriched below; roughly 8% of the tested compounds scored in any of these assays. Unless noted, calls come from the whole dose curve; as a rule, active = well fitted curve in the direction sought with a large enough effect; inconclusive = small, poorly fitted or top-dose-only effect, or another doubt; inactive = no such curve, though single readings can be large; an effect the other way counts as inactive or inconclusive. % is set by controls: 0 for no effect and ±100 for the full control effect.
SMILES,ELG1 DNA repair,TSHR antagonist,VP16 counter,RORgamma inh,Coupling enz
S=C(Nc1ccc(Cl)cc1)NC1CCCCC1,35%,-13,16µM*,3.5µM*,1
O=c1c2cc(Br)ccc2[nH]c(=S)n1Cc1ccccc1,?,0,3.5µM*,2.5µM*,4
Cc1ccc(N2CN(CCc3ccccc3)CNC2=S)cc1,-16%,-10,13µM*,5µM*,3
CC(=O)CSc1nc2ccc(Nc3nc(N4CCOCC4)nc(N4CCOCC4)n3)cc2s1,?,-19,-12%,13%,2
N#Cc1ccccc1OCCN1C(=O)c2ccccc2C1=O,?,-4,-1%,?,2
Cc1csc(N/N=C/c2ccccc2F)n1,?,3,-79%,?,-1
Nc1ccc(C(=O)N/N=C/c2ccc(N3CCOCC3)s2)cc1,11%,-29,nt,nt,nt
CSc1ccc(/C=N/n2c(Cc3ccc(Br)cc3)n[nH]c2=S)cc1,-19%,-9,-1%,?,-2
Cc1oc(S(=O)(=O)N2CCOCC2)cc1C(=O)Nc1ccc(F)cc1,23µM*,-2,-14%,12%,-1
O=C(Nc1ccc(Br)cc1)c1cccn1-c1ncc(C(F)(F)F)cc1Cl,0%,-12,-9%,?,-2
N#CC1=C2N=C(N)c3ccccc3N2C2=C(C(=O)CCC2)C1c1ccccc1F (stereo not given),-6%,-4,1%,8%,-3
O=C(c1ccc2c(c1)C(=O)N(CCCO)C2=O)c1ccc2c(c1)C(=O)N(CCCO)C2=O,-1%,-8,5%,-9%,-1
Cc1ccccc1Nc1cc2ccccc2c(=O)[nH]1,11%,1,28%,-13%,-43*
CCn1c(C(=O)N2CCC(C(=O)NCCCSC3CCCCC3)CC2)cc2sccc21,21µM*,-11,14µM*,-60%,1
Cc1ccccc1NC(=S)NCCSc1ccc(Cl)cc1,-18%,-5,?,2.2µM*,-1
CC(C)Cn1[nH]c2c3c(ccc2c1=O)C(=O)c1ccccc1C3=O,?,-8,-8%,?,-30*
O=c1cc(-c2cc(O)c(O)c([C@@H]3O[C@H](CO)[C@@H](O)[C@H](O)[C@H]3O)c2)oc2cc(O[C@@H]3O[C@H](CO)[C@@H](O)[C@H](O)[C@H]3O)cc(O)c12,nt,nt,-2%,-16%,0
C=CC[n+]1c(/C=C2\C=Cc3cc(C)ccc3N2CC)ccc2ccccc21,?,-34,3.2µM*,?,2
Brc1cccc(-c2cnc3n2CCCCC3)c1,?,-14,10µM*,0.4µM*,26
c1cnc2c(OCc3nc4ccccc4[nH]3)cccc2c1,?,7,?,?,-13
COC(=O)C1=C(CS(=O)(=O)c2cc(Cl)ccc2OC)NC(=O)NC1c1ccc(O)c(OC)c1 (stereo not given),11%,7,-7%,-1%,1
CC(C)(C)OC(=O)N1CCC[C@H]1C(=O)OCC(=O)Nc1cc(S(C)(=O)=O)ccc1Cl,6%,-10,nt,nt,nt
Fc1ccccc1CNC(=S)NC1CCCCC1,0%,-4,7.9µM*,5µM*,1
COc1ccc(-c2ccc(-c3noc(-c4ccc(OC)c(OC)c4)n3)c(OC)n2)cc1,1%,1,-1%,-12%,1
COc1ccc(C)cc1NC(=O)CCc1ccc(S(=O)(=O)N2CCOCC2)cc1,-2%,-10,nt,nt,nt
SMILES,ELG1 DNA repair,TSHR antagonist,VP16 counter,RORgamma inh,Coupling enz
O=C1CCCc2c1cc(C(=O)NC1CCSC1=O)c(=O)n2-c1ccccc1 (stereo not given),20%,nt,-6%,3%,-38*
CCCCCn1c(=O)c(C(=O)c2ccccc2)nc2ccccc21,-17%,-7,6%,17%,1
O=C(OCn1ncc(Br)c(Br)c1=O)c1ccc(F)cc1,?,-47,0.63µM*,?,-1
CC(c1ccccc1)N1CC(C(=O)N2CCN(Cc3ccc(C#N)cc3)CC2)CC1=O (stereo not given),-17%,-13,nt,nt,nt
Cn1cc(C(=O)N/N=C/c2cccs2)c2ccccc21,?,10,?,10µM*,-6
Cc1cc(NC(=O)c2ccc(C)c([N+](=O)[O-])c2)no1,?,3,-11%,6.3µM*,3
CCc1ccc(NC(=O)CSc2nnnn2-c2cccnc2)cc1,-4%,8,nt,nt,0
CCNc1nc(NCC)nc(-n2nc(C)cc2C)n1,?,-3,2.2µM*,0.71µM*,1
N#Cc1ccc(/C=C/C(=O)c2cccnc2)cc1,?,-13,?,7.9µM*,1
O=C(Nc1ccc(-c2nc3ccc(NC(=O)c4cccs4)cc3[nH]2)cc1)c1cccs1,?,-22,?,13µM*,0
Cc1nc2ccccc2c(=O)n1/N=C/c1ccccn1,?,2,-4%,-5%,-1
CCCOc1cccc(C(=O)NC(=S)Nc2cccc(NC(=O)c3ccccc3Cl)c2)c1,?,-4,?,?,0
C[C@@H]1CC2(OC3C[C@@]4(C)C5=CC[C@H]6C(C)(C)C(O[C@@H]7OC[C@@H](O)[C@H](O)[C@H]7O)CC[C@@]67C[C@@]57CC[C@]4(C)C31)OC(O)C1(C)OC21 (stereo not given in full),nt,nt,-13%,-8%,nt
O=C1CCCC2=C1C(c1ccncc1)Nc1ccccc1N2 (stereo not given),-5%,-6,-8%,11%,1
NOCc1ccccc1,nt,nt,-12%,-11%,-2
CC(C)C(=O)Nc1sc2c(c1-c1nc3ccccc3[nH]1)CCCC2,-6%,-5,0%,11µM*,3
CN(C)C=Nc1c(Br)cc(Br)c2nonc12,5%,7,0%,-2%,-43*
Fc1cccc(/C=N/Nc2nc3ccccc3[nH]2)c1,?,-13,?,10µM*,-2
O=C(c1ccc(S(=O)(=O)Nc2ccc(F)cc2)cc1)N1CCN(c2ccccn2)CC1,16µM*,-8,?,-17%,1
COc1ccc(C(=O)N(C)Cc2ccccc2)cc1Br,16%,-10,-19%,?,12
CCCCCCn1c(=O)[nH]c2nc3cc(N)ccc3nc2c1=O,-24%,21,0%,?,-40*
CCOc1ccc(CN(C)C(C)C(=O)Nc2ccc([N+](=O)[O-])cc2Cl)cc1OC (stereo not given),15µM*,-43,-12%,28%,0
COc1cc2c(cc1OC)C(c1ccc(-c3ccc(Cl)c(Cl)c3)o1)=NCC2,15µM*,-28,?,13µM*,0
C/C(=N\NC(=O)c1cc(C)oc1C)c1ccc2c(c1)OCO2,?,-5,14%,-8%,-1
COc1ccc(CCN(Cc2ccccn2)C(=S)Nc2ccccc2Cl)cc1OC,?,-5,?,10µM*,2
